Compounds with a hit are over-represented: about 6.9% of the library has one in this group of screens.
IL1B secr inh: inflammasome signaling inhibition, IL-1 beta readout; THP-1 LPS/ATP IL-1B secretion, AlphaLISA, 16 h; stronger effect = lower value; activity change, % at 57.5 µM; 360,000 tested, 4.7% active; AID 743279; in the data active = activity change below about -50%; inconclusive = mostly about -30% to -49%; also: % is scaled to controls: 0 for no effect and ±100 for the full control effect
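Secreted IL-1B measured by AlphaLISA bead assay after 16 h compound exposure of THP-1 cells; compounds (final up to 57.5 uM) added 1 h before LPS (250 ng/mL) and ATP (1.25 mM) stimulation; lower signal means less secretion.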
Giardia kill: kills Giardia lamblia. Giardia lamblia trophozoite viability. activity change, % at 7.66 µM, hits read low. 340,000 tested, 0.15% active; in the data active = activity change below about -80%; inconclusive = between about -30% and that limit;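 also: parasites exposed to compound for two days anaerobically before the ATP read; % is scaled to controls: 0 for no effect and ±100 for the full control effect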
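Giardia trophozoites, 100 cells per well, were exposed to compounds for 48 hrs at 37 deg C under anaerobic conditions; viability was then read as ATP content by bioluminescence after 15-30 min at room temperature.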
MCF10A rereplic: inducers of DNA re-replication in MCF 10A breast cells; MCF 10A DNA re-replication, Hoechst nuclear intensity, 48 h; AID 624296; Potency, µM (doses to about 46.1 µM), for the others: at the top dose activity, positive = re-replication, most hits filed as activators; 350,000 tested, 2.9% active; also: potency is read from the fitted curve at half-maximal effect; % of control where 0% means no effect; nearly all actives have a fitted effect of over 50% in size
Vif-A3F inh: Vif-A3F binding inhibition; 390,000 tested, 0.2% active; Potency, µM (titrated, usually from 46.1 µM), without a hit: at the highest dose activity, negative = active; AID 602313; HeLa A3F-eYFP + Vif (tagged APOBEC3F with the HIV-1 protein that degrades it), YFP fluorescence increase; also: potency is read from the fitted curve at half-maximal effect; % of control where 0% means no effect; nearly all actives have a fitted effect of over 65% in size
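Fluorescence increase (Ex 488/Em 500-530) after overnight compound treatment at 37 deg C flags inhibition of Vif-driven A3F-eYFP loss in stable HeLa A3F-eYFP/Vif cells seeded overnight beforehand.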
SW480 rerep: DNA re-replication induction in SW480 cells; SW480 DNA re-replication, Hoechst DNA content imaging, 48 h; Potency, µM (titrated, usually from 46.1 µM), without a hit: at the top dose re-replication activation, hits mostly activators; 340,000 tested, 1.8% active; also: potency is read from the fitted curve at half-maximal effect; % of control where 0% means no effect; nearly all actives have a fitted effect of over 55% in size
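250 cells/well; 23 nL cpd via pin tool; 48 hr, 37 C, 5% CO2; Hoechst 40 min; imager read of total nuclear intensity, ex 405/em 500-530 nm.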
Vif-A3G inh: blocks the Vif interaction with human APOBEC3G | HeLa A3G-eYFP + Vif (tagged APOBEC3G with the HIV-1 protein that degrades it), YFP fluorescence, overnight | Potency, µM (titrated, usually from 46.1 µM), inactives show top-dose activity, negative = active, hits mostly inhibitors | 410,000 tested, 0.076% active; also: potency is read from the fitted curve at half-maximal effect; % is scaled to controls: 0 for no effect and ±100 for the full control effect; nearly all actives have a fitted effect of over 60% in size
Target sequence (Q9HC16 whole entry, looked up): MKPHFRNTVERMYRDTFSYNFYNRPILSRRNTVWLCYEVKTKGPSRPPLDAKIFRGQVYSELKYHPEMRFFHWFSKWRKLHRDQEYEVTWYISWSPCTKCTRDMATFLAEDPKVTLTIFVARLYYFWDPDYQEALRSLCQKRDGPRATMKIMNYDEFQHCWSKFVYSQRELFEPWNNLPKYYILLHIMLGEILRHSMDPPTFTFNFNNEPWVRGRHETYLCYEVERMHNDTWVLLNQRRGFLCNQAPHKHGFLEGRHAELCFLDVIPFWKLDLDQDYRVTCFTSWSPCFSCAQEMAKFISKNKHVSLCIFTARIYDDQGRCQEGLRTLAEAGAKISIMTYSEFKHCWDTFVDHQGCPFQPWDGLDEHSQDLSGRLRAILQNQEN
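HeLa cells stably expressing Vif and C-terminally eYFP-tagged A3G, seeded overnight at 37 deg C, then exposed to compound by pintool overnight at 37 deg C. Rise in yellow fluorescence (Ex 488/Em 500-530, Acumen) marks blocked Vif-driven A3G degradation.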
An asterisk follows results filed as active; ? = inconclusive; . = no result given. Unless noted, calls follow the shape of the dose curve; as a rule, active = well fitted curve in the direction sought with a large enough effect; inconclusive = small, poorly fitted or top-dose-only effect, or another doubt; inactive = no such curve, though single readings can be large; an effect the other way counts as inactive or inconclusive.

SMILES	IL1B secr inh	Giardia kill	MCF10A rereplic	Vif-A3F inh	SW480 rerep	Vif-A3G inh
CCN(CC)c1ccc(/C=C2\SC(=O)N(C(C)C)C2=O)o1	-98.8*	-7.0	3.66µM*	?	?	?
O=C(Cc1ccccc1)NCC(=O)OCC(=O)c1ccc([N+](=O)[O-])cc1	-72.1*	?	17.6%	3.2%	0.2%	0.1%
Cc1ccc(C2CC(c3ccccc3)=NN2c2ccccc2)o1 (centres undefined)	-7.8	-13.3	18.4µM*	3.0%	14.6µM*	-6.6%
CCOC(=O)c1c(S(=O)(=O)N2CCN(c3cc(Cl)ccc3C)CC2)c(C)n(C)c1C	.	.	.	2.5%	.	1.3%
Cc1[nH]c2ccccc2c1C(=O)C(=O)N1CCN(c2cccc(Cl)c2)CC1	43.4	6.2	20.6µM*	8.2%	?	-19.8%
COc1ccc(NC(=S)NC(NC(=O)c2ccc(Cl)cc2Cl)C(Cl)(Cl)Cl)c([N+](=O)[O-])c1 (centres undefined)	-95.4*	10.1	-2.0%	-14.9%	-2.3%	2.3%
O=C(NCc1cccc(F)c1)c1ccc(CS(=O)c2ccccc2Cl)o1 (centres undefined)	.	.	.	-13.4%	.	2.7%
CCOC(=O)N1CCN(/[N+]([O-])=N/Oc2ccc(C(F)(F)F)cc2[N+](=O)[O-])CC1	.	.	.	.	.	0.8%
Cc1ccccc1C(=O)NC1(C(F)(F)F)N=C(c2ccccc2)N(Cc2ccccc2)C1=O (centres undefined)	.	.	.	7.9%	.	-2.0%
Cc1ccc(N(CC(=O)N/N=C/c2cc(C)n(-c3ccccc3)c2C)S(C)(=O)=O)c(C)c1	-27.5	-7.6	0.1%	-2.3%	-1.6%	-5.6%
Cc1noc(/C=C/c2ccccc2F)c1S(=O)(=O)N1CCC(C(=O)N2CCOc3ccccc32)CC1	.	.	.	8.7%	.	5.9%
CCN(CC)C(=O)N1CCN(/[N+]([O-])=N/Oc2ccc([N+](=O)[O-])cc2[N+](=O)[O-])CC1	.	.	.	.	.	-7.8%
COc1ccc(-c2nc(C(=O)Nc3cccc(C(C)=O)c3)nn2-c2ccccc2Cl)cc1	.	.	.	-6.4%	.	2.8%
O=C(NCc1ccc(Cl)cc1)C(=O)Nc1ccc(Br)cc1	.	.	.	-3.2%	.	1.8%
Cc1ccc(C(C[N+](=O)[O-])c2c(-c3ccccc3O)[nH][nH]c2=O)cc1 (centres undefined)	-101.9*	-14.6	11.6µM*	3.1%	14.6µM*	12.6%
CCC(=O)N1c2ccccc2CC1C(=O)NCCCN1CCN(c2cccc(Cl)c2)CC1 (centres undefined)	.	.	.	-3.8%	.	-0.3%
O=C(CCNc1ccc(Cl)cc1)c1cccs1	?	-6.9	?	2.5%	1.9%	-2.8%
CCc1ccc(NC(=S)NNC(=O)c2ccccc2OC(F)F)cc1	.	.	?	.	23.8%	.
COc1cc(NC(=O)Cn2ncc3c(=O)oc4ccccc4c32)cc(OC)c1OC	.	.	.	-3.1%	.	5.7%
Fc1ccccc1NC(=S)Nc1ccc(Br)cc1	-58.3*	-0.2	15.7%	?	-0.8%	-0.7%
CCCCCCC(=O)N1CCCC(c2nc(-c3cccc(OC)c3)no2)C1 (centres undefined)	-62.5*	42.0	-3.9%	3.9%	5.3%	0.8%
Cc1ccc(C(=O)c2cc([N+](=O)[O-])ccc2N2CC(C)OC(C)C2)cc1 (centres undefined)	33.2	29.0	22.0%	-3.6%	11.6µM*	?
Cc1ccc(NC(=S)N(CCCN2CCCC2)Cc2cccn2Cc2ccc(Cl)cc2)cc1Cl	-52.6*	12.0	?	-1.9%	?	0.8%
N#C/C(=C\c1ccncc1)c1nc2ccccc2o1	.	6.5	14.6µM*	-11.7%	-42.7%	-4.6%
O=C(O)c1ccccc1C(=O)N1CCc2c([nH]c3ccccc23)C1C(F)(F)F (centres undefined)	?	-19.7	2.4%	-1.4%	-2.6%	-0.4%
CCOC(=O)c1sc(NC(=O)C(C)Sc2nc(-c3ccccc3)cc(C(F)(F)F)n2)c(C(=O)OC)c1C (centres undefined)	.	.	.	5.0%	.	1.0%
Cc1ccc([N+](=O)[O-])c(OCCCN2CCC(Cc3ccccc3)CC2)c1	-60.3*	29.8	-0.4%	-10.6%	?	-7.9%

High-throughput results from PubChem.
